Here are results for 95 molecules from PubChem BioAssay AID1259343 (VanderVen Lab, College of Veterinary Medicine, Cornell …, 2017).

The campaign covered roughly 6,200 compounds. About 2,900 (47%) were called active. Rule as the data show it: active = inhibition above about 50%; inactive = the rest. The set was probably picked from earlier hits. Some of the results follow.

Usually inhibition stands for the drop in the measured response relative to a control, in per cent.

A short description of the experiment: Mycobacterium tuberculosis growth inhibition, primary screen (AID 1259343). The following applies: inhibition: at 10 µM, stronger effect = higher value; outcome: 10 uM.
With `COc1cc(-c2c(NC(=O)CC(C)C)oc3c(C)cccc3c2=O)cc(OC)c1OC`, the inhibition is -22.3% (inactive).
As to `COc1ccc(-n2cc(-c3ccccc3)c3c(NCC(OC)OC)ncnc32)cc1`, the inhibition was 19.7% (inactive).
Turning to `Cc1[nH]nc(Nc2ccc(Cl)c(Cl)c2)c1[N+](=O)[O-]`, the inhibition is 70.3% (active).
The result for `CCCCOC(=O)c1ccc(Nc2ncnc3c2nnn3C)cc1` reads 9.62% (inactive); that for `Cn1cc(-c2nc(C(=O)NC34CC5CC(CC(C5)C3)C4)cs2)cn1`, 31.8% (inactive); that for `COc1cc(C=C2SC(=S)NC2=O)cc(Br)c1O`, 90% (active).
`CC(C)CCCC(C)Nc1ncnc2sccc12` (stereo not given): the inhibition was 60.5% (active).
The value for `O=C(CCc1cccs1)N1CCN(CC2CCCO2)CC1` (stereo not given) was -26.7% (inactive); that for `O=C(Nc1nc(-c2ccc(Br)s2)cs1)c1ccc(Br)s1` was 81.8% (active); that for `CCCCNC(=O)c1ccc(C)c(OCC)c1` was -17.8% (inactive).
The value for `c1ccc(-c2cc(-c3ccccc3)on2)cc1` was 46.9% (inactive); that for `CC(C)(C)c1ccc(-c2nnc(SCC(N)=O)o2)cc1` was 98.8% (active); that for `COc1cccc2c1CCCC2CCCN1CCN(C2CCCCC2)CC1` (stereo not given) was 98.3% (active).
The value for `CC(=O)CSc1nc2sc(C)c(C)c2c(=O)n1C1CCCCC1` was 12% (inactive); that for `Clc1ccccc1CSc1nnc(-c2ccc3c(c2)OCO3)o1` was 1.82% (inactive); that for `CC(=O)Oc1ccc2c(=O)c(Oc3ccc(F)cc3)c(C(F)(F)F)oc2c1` was 18.9% (inactive).
Turning to `Brc1ccc(-c2ccc(C=NNC3=NCCCCC3)o2)cc1`, the inhibition was 92.4% (active).
On to `COCC(C)NC(=O)C12CCC(C)(C(=O)O1)C2(C)C` (stereo not given), for which the inhibition is 100% (active).
As for `Cc1cccc(-c2ccc(NC(=O)C3CCN(C(=O)CC4=CCCCC4)CC3)cc2)c1`, the inhibition was 90.9% (active).
Regarding `Cc1ccccc1CON=Cc1cccc([N+](=O)[O-])c1`, the inhibition was 54.1% (active).
The value for `CN(C)c1cc(C(=O)NCc2ccc(Cl)s2)ccn1` was -1.2% (inactive); that for `CCCc1cc(N2CC(C)CC(C)C2)n2nc3nc(C)cc(C)c3c2n1` (stereo not given) was -1.46% (inactive); that for `COc1ccc2oc(=O)cc(-c3cc4cc(Br)ccc4o3)c2c1` was -2.37% (inactive).
For `Cc1nc(SCC(=O)N2CCCCC2C)c2c3c(sc2n1)CCCC3` (stereo not given), the inhibition was 51.5% (active).
Take `O=C(Nc1ccc2c(c1)CN(C(=O)CCCc1cccs1)CC2)c1ccccn1`: the inhibition is 54.1% (active).
The value for `OCC1(Cc2ccccc2)CCCN(Cc2ccc(-c3ccco3)cc2)C1` (stereo not given) was “inactive”; that for `N#Cc1c(F)cccc1Oc1ccc(C(=O)O)cc1` was 39.2% (inactive).
The result for `Cc1ccc(Nc2nnc(SCC(C)C)s2)cc1` reads 94.1% (active); that for `N#CC(C(=O)C1COc2ccccc2O1)c1nc2ccccc2s1` (stereo not given), 19% (inactive).
In the case of `Cn1cc(Br)cc1C(=O)Nc1cc2c(cc1Cl)OCO2`, the inhibition was 88.7% (active).
The value for `CC(C)c1cc(CN(C)C(=O)CC23CC4CC(CC(C4)C2)C3)no1` was 32.9% (inactive).
For `CC(NCc1cn(C)nc1-c1ccc(Oc2ccccc2)cc1)c1ccccc1` (stereo not given), the inhibition was 70.8% (active).
`c1cnc(Sc2ccc3ccccc3c2)nc1`: the inhibition was 32.8% (inactive).
The result for `COc1ccc(-c2oncc2-c2ccccc2)c(O)c1` reads -29.6% (inactive); that for `C=C1C2CC[C@@]3(C)[C@H](c4ccoc4)OC(=O)C[C@]13O[C@H]1CC(O)C(C)(C)C(CC(=O)OC)[C@@]21C` (stereo not given in full), 79.9% (active).
The value for `Cc1cc(=O)[nH]c(-n2nc(C3CC3)cc2NC(=O)c2ccccc2F)n1` was 101% (active).
The value for `Nc1ccc(Oc2ccc(Br)cc2)cc1` was 39.8% (inactive); that for `O=C(c1ccco1)N1CCC(Cc2ccc(F)cc2)CC1` was 86.8% (active); that for `COc1ccc(-c2cc(C(=O)O)n3nc(-c4ccc(Cl)cc4)cc3n2)cc1` was 41.5% (inactive).
For the molecule `Cc1sc2nc[nH]c(=S)c2c1C`, the inhibition was 88.8% (active).
The result for `FC(F)Oc1ccc(NC(=S)Nc2cccnc2)cc1Cl` reads 92.8% (active).
The result for `Fc1ccc(Cn2nnc3c(SCc4cccc(F)c4)ncnc32)cc1` reads 73.3% (active).
`Cc1nc2sc3c(c2c(=O)n1NC(=S)NC(=O)C12CC4CC(CC(C4)C1)C2)CCCC3`: the inhibition was 67.3% (active).
`O=C(Nc1ccccc1-c1cn2c(CN3CCNCC3)csc2n1)c1cnc2ccccc2n1`: the inhibition is 74.8% (active).
As for `CCNC(=S)Nc1ccc(NC(=S)NCC)cc1`, the inhibition is 63.7% (active).
The result for `Cc1ccc(CSc2nc(CC(=O)NC(C)C)cs2)cc1` reads 69.6% (active); that for `O=C(CCc1nnc(CCCCc2ccccc2)o1)NCC[C@@H]1C[C@@H]2C=C[C@H]1C2`, 78.5% (active); that for `Fc1ccccc1-c1nnc(-c2ccc3c(c2)OCO3)o1`, -0.93% (inactive).
With `O=S(=O)(Nc1ccccc1Br)c1ccccc1Br`, the inhibition was 91.4% (active).
The result for `CCC(CC)NC(=O)c1ccc(N2CCCCC2)c([N+](=O)[O-])c1` reads 96.8% (active).
The value for `CCc1ccc(CNC(=O)Nc2ccc(C#N)cc2)s1` was 56.1% (active).
Take `COc1ccc(NCc2nn(CC(=O)c3ccc(Br)cc3)c3[n+]2CCCCC3)cc1`: the inhibition was 17.7% (inactive).
The result for `CC(C)Oc1ccc(Nc2nccc3[nH]c(-c4ccccc4)cc23)cc1` reads 92.6% (active); that for `CCc1noc(CSC2=Nc3ccccc3CS2)n1`, 23% (inactive); that for `CCOc1ccc(C2=NCC(CSc3n[nH]c(N)n3)S2)cc1` (stereo not given), 19.9% (inactive).
`CC(C)c1ccc(NC(=O)c2ccc(-c3ccnn3C)c3ccoc23)cc1`: the inhibition is 77.8% (active).
`CC1CN(C(=O)Nc2ccccc2C(F)(F)F)c2cccnc2N1` (stereo not given): the inhibition was 24.7% (inactive).
Take `O=c1cccnn1CCNS(=O)(=O)c1ccc(Cl)s1`: the inhibition is 99.9% (active).
As to `Cc1cnc(C)c(Nc2nc(C(N)Cc3ccc(Cl)cc3)cs2)n1` (stereo not given), the inhibition was 78.6% (active).
The value for `Cc1cc(NC(=O)CON=C2CCN(C(=O)C3CC3)CC2)ccc1Br` was 92.3% (active); that for `Cc1ccc2oc(CN3CCN(c4cc(N)nc(N)n4)CC3)c(C)c2c1` was 34.6% (inactive); that for `Cc1ccc2nc3sc(C(=O)O)cc3cc2c1` was 7.83% (inactive).
The value for `Cc1oc(C)c(C(=O)NC(C)Cc2ccc(Cl)cc2)c1C` (stereo not given) was 42.4% (inactive).
For the molecule `O=C(NCC(F)(F)F)c1cccc(Oc2ccccc2)c1`, the inhibition was 74.4% (active).
With `Cc1cccc2sc(N(Cc3ccccc3)C(=O)c3ccno3)nc12`, the inhibition was 35.8% (inactive).
The result for `Cc1cccc(-c2ccc(NC(=O)C3CCN(C(=O)CSc4ccncc4)CC3)cc2)c1` reads 74.8% (active); that for `N#Cc1ccc(OS(=O)(=O)c2cccc(F)c2)cc1`, 92.1% (active).
The value for `COc1cc(F)ccc1Oc1ccc2c(C3CC3)noc2n1` was 47.7% (inactive).
`O=S(=O)(Nc1cc(F)ccc1F)c1cccc(Br)c1`: the inhibition was 103% (active).
The value for `CC(=NNC(=O)NC1CCCCC1)c1ccco1` was -56.6% (inactive); that for `FC(F)(F)c1cccc(Oc2ccc3c(C4CC4)noc3n2)c1` was 70.6% (active); that for `COc1ccc(OCCSc2nnc(-c3ccc(OC)c(OC)c3)o2)cc1` was 91.1% (active).
In the case of `O=C(NCC1COc2ccccc2O1)c1ccc2c(c1)CCC2` (stereo not given), the inhibition was 66.8% (active).
The result for `Nc1nc(-c2ccc(Oc3ccccc3)cc2)cs1` reads 17.5% (inactive); that for `Cc1ccc(Cn2c(C)c(C(=O)Nc3ccc(C)cc3)sc2=O)cc1`, -16.4% (inactive).
The value for `O=C(O)CCN(Cc1ccco1)c1nc(-c2cccc(Br)c2)nc2ccccc12` was 2.99% (inactive); that for `Cc1cc(-c2nnn(CC3(O)CCCCC3)n2)ccc1F` was 86.8% (active); that for `c1ccc(-c2nnc3n2NC(c2ccc4c(c2)OCO4)S3)cc1` (stereo not given) was -2.01% (inactive).
Take `CCCC1CC(=O)CC(=O)C1`: the inhibition was -33.8% (inactive).
Take `O=C(NC(=S)NC1C2CC3CC(C2)CC1C3)c1cccs1` (stereo not given): the inhibition was 56.9% (active).
As for `S=c1nn[nH]n1-c1cccc(Cl)c1`, the inhibition is 10% (inactive).
The result for `CCCC1C=CCN1C(=O)c1cc(COc2ccc(C(C)=O)cc2)on1` (stereo not given) reads 75.2% (active); that for `Fc1c(F)c(F)c(Cn2nnc(-c3ccccc3)n2)c(F)c1F`, 26.7% (inactive).
The value for `Cc1nc(-c2cccc(F)c2)nc(N2CCNCC2)c1Cc1ccccc1` was 66.1% (active); that for `Cc1cc(=O)[nH]c(-n2nc(C)cc2NC(=O)C23CC4CC(CC(C4)C2)C3)n1` was 99.3% (active); that for `FC(F)(F)c1cc(-c2ccco2)nc(NCC2CCCO2)n1` (stereo not given) was 28.3% (inactive).
The result for `O=C(CCc1cccs1)N1CCOC(CCCc2ccccc2)C1` (stereo not given) reads 34.9% (inactive); that for `O=C(c1cnn2cccnc12)N1CCOc2ccc(C(O)C(c3ccccc3)c3ccccc3)cc2C1` (stereo not given), -21.2% (inactive); that for `CN=c1scc(-c2cc(Cl)ccc2Cl)n1N=Cc1ccc(O)cc1O`, 65.9% (active).
Consider `O=S(=O)(Nc1cc(F)ccc1F)c1cc(Cl)cc(Cl)c1`, for which the inhibition was 64.2% (active).
The value for `CC(=O)NCCC1CCCCN1C(=O)Nc1ccc(Oc2ccccc2)cc1` (stereo not given) was 83.9% (active); that for `O=C(Oc1ccccc1C(=O)O)c1ccccc1O` was “inactive”.
The value for `Cc1ccc(NC(=O)N(C)Cc2ccc(O)cc2)cc1F` was 59.5% (active); that for `CC(=O)c1cccc(CN2CCC(C(=O)Nc3ccc(Oc4cccnc4)cc3)CC2)c1` was “inactive”; that for `O=c1[nH]c2c(Br)c(Br)c(Cl)cc2o1` was “inactive”.
